# According to PubChem BioAssay (NCATS):
# Records with an inconclusive call do not appear. A call without a number means that no potency is given here. Calls of active or inactive are those of the source. Calls come from the whole dose curve; tested in HEK293 reporter line.
# Assay: qHTS for Inhibitors of the Functional Ribonucleoprotein Complex (vRNP) of Lassa (LASV) Arenavirus: LASV Primary Screen - GLuc reporter signal (AID 1347082); note: nearly all actives have a fitted effect of over 60% in size
# Settings: LASV minigenome vRNP, Gaussia luciferase reporter; series mostly up to 57.5 µM
# Potency is the fitted concentration of half-maximal effect.
row,SMILES,Potency
1,C=CCNC(N)=S,inactive
2,CCN1CCN(Cc2ccc(-c3cc4c(N[C@H](C)c5ccccc5)ncnc4[nH]3)cc2)CC1,inactive
3,CCOc1ccc(Cc2cc([C@@H]3O[C@H](CO)[C@@H](O)[C@H](O)[C@@H]3O)ccc2Cl)cc1,inactive
4,O=C(Nc1cc(Cl)cc2c1[nH]c1cnccc12)c1cccnc1,24300 nM (active)
5,CN1[C@@H]2CC[C@H]1CC(OC(=O)C(O)c1ccccc1)C2 (some centres undefined),inactive
6,NC(CO)C(=O)NNCc1ccc(O)c(O)c1O (centres undefined),inactive
7,CC(C)OC(=O)c1cc(C(=O)OC(C)C)cc([N+](=O)[O-])c1,inactive
8,CN1Cc2cc(C(=O)N3CCC(C4CCNCC4)CC3)ccc2N[C@@H](CC(=O)O)C1=O,inactive
9,Cc1cnc(Nc2ccc(F)cc2Cl)nc1-c1c[nH]c(C(=O)N[C@H](CO)c2cccc(Cl)c2)c1,19300 nM (active)
10,CO[C@H]1C=CC=C(C)C(=O)NC2=CC(=O)C(NCCN(C)C)=C(C[C@@H](C)C[C@H](OC)[C@@H](O)[C@@H](C)C=C(C)[C@@H]1OC(N)=O)C2=O,685 nM (active)
11,N#Cc1ccc(NC(=O)Nc2ccccc2Br)c2n[nH]nc12,inactive
12,C1=CC2C3C=CC(C3)C2C1 (centres undefined),inactive
13,CC(=O)NCCC(=O)N[C@@H](CCC(N)=O)C(=O)N[C@@H](CO)C(=O)N[C@@H](CCC(N)=O)C(=O)N[C@@H](CCC(N)=O)C(=O)N[C@H](C(=O)N[C@@H](Cc1ccccc1)C(=O)N[C@]1(C)CCCCCCC=CCCC[C@@](C)(C(=O)N[C@@H](CCC(N)=O)C(=O)N[C@@H](CC(N)=O)C(N)=O)NC(=O)[C@H](CC(C)C)NC(=O)[C@H](CC(C)C)NC(=O)[C@@H](CCCNC(=N)N)NC(=O)[C@H](Cc2c[nH]c3ccccc23)NC(=O)[C@H](CC(C)C)NC(=O)[C@H](CC(N)=O)NC1=O)[C@H](C)O,inactive
14,Cc1cccc(C)c1NC(=O)c1ccccc1C(=O)O,inactive
15,CCOC(=O)c1cccnc1,inactive
16,OCc1ccccn1,inactive
17,Nc1ccc(O)c([N+](=O)[O-])c1,inactive
18,CCCCC(CC)COC(=O)c1ccccc1C(=O)O (centres undefined),inactive
19,Cc1ccccc1N=Nc1ccc(N=Nc2c(O)ccc3ccccc23)c(C)c1,inactive
20,CN(C)C1CCN(C(=O)c2ccc(NC(=O)Nc3nc(N4CCOCC4)nc(N4CCOCC4)n3)cc2)CC1,243 nM (active)

row,SMILES,Potency
1,Cc1c(CN2CCN(C(=O)C(C)C)CC2)sc2c(N3CCOCC3)nc(-c3cnc(N)nc3)nc12,273 nM (active)
2,O=c1cc(CN2CCOCC2)occ1OCCCCCSc1ccnc2cc(C(F)(F)F)ccc12,21700 nM (active)
3,CC(=O)Oc1cccc(C)c1,inactive
4,CCCCn1c(=O)n(Cc2ccccc2F)c(=O)c2[nH]c(Cc3ccc(NC(C)=O)cc3)nc21,inactive
5,O=C(Nc1ccc(F)c(C(F)(F)F)c1)Nc1nnc(-c2ccncc2)s1,inactive
6,NC(=O)c1c(OCc2c(F)cc(Br)cc2F)nsc1NC(=O)NCCCCN1CCCC1,inactive
7,Cn1cc(-c2ccc3nnc(Sc4ccc5ncccc5c4)n3n2)cn1,inactive
8,O=C(c1cc(Cc2n[nH]c(=O)c3ccccc23)ccc1F)N1CCN(C(=O)C2CC2)CC1,inactive
9,Nc1nc2c(ncn2CCC(CO)CO)c(=O)[nH]1,inactive
10,Cn1c(=O)n(-c2ccc(C(C)(C)C#N)cc2)c2c3cc(-c4cnc5ccccc5c4)ccc3ncc21,38.5 nM (active)
11,O=C(NC1CCNCC1)c1[nH]ncc1NC(=O)c1c(Cl)cccc1Cl,3430 nM (active)
12,S=C(NCc1ccc2c(c1)OCO2)N1CCN(c2ncnc3c2oc2ccccc23)CC1,inactive
13,CC(C)(c1ccc(O)cc1)c1ccc(O)cc1,inactive
14,CN1C(=O)c2ccccc2C1=O,inactive
15,CNCc1ccc(-c2[nH]c3cc(F)cc4c3c2CCNC4=O)cc1,inactive
16,COc1ccc2c(c1)c1c3n2CCN(C)C3=NCC1,inactive
17,O=C(O)CNC(=O)CNC(=O)CNC(=O)CSC(=O)c1ccccc1,inactive
18,CCCCCCCCCCCCCC(=O)N[C@H](CO)[C@H](O)c1ccc([N+](=O)[O-])cc1,inactive
19,COc1cc2c(cc1OC)[C@@H]1C(=O)c3ccc4c(c3O[C@@H]1CO2)C=CC(C)(C)O4,153 nM (active)
